{
  "source": "PubChem BioAssay (NCI)",
  "note": "The panel holds about 83,000 compounds, 20% with a hit somewhere; the sample as a whole holds those more often.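 The endpoint reported here, percent growth, reads 100 for growth as untreated, 0 for no net growth and -100 for all cells dead.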 A number with no mark means an inactive call. Calls of active or inactive are those of the source. The calls were made as follows: active = growth percent below 10; inactive = the rest.",
  "data": [
    {"system": "HL-60(TB) leukemia", "assay": "NCI-60 one-dose screen, 48 h (100 = growth as untreated, 0 = no growth, -100 = all killed)", "details": "10 µM unless noted", "values": [
      {"molecule": "COc1ccc(/C=C2\\Oc3cc(OCCCCN4CCCC4)ccc3C2=O)cc1", "growth": "92.1%"},
      {"molecule": "Cc1ccc(-c2nc3nc(-c4ccc(Br)cc4)nc(N4CCCNCC4)c3o2)cc1", "growth": "-47.3% (active)"},
      {"molecule": "COc1cc(C2CC(=O)Nc3c2c(C)nn3-c2nc3ccccc3[nH]2)cc2c1OCC(=O)N2", "note": "(centres undefined)", "growth": "77.4%"},
      {"molecule": "COc1ccccc1-n1c(SCc2cc(OC)c(OC)c(OC)c2)nc2ccc(Cl)cc2c1=O", "growth": "-19.6% (active)"},
      {"molecule": "CC(C)[C@@H](C)/C=C/[C@@H](C)[C@H]1CCC2=C3C=CC4=CC(=O)CC[C@]4(C)[C@H]3CC[C@@]21C", "growth": "93.9%"},
      {"molecule": "Cc1cc(O)c(C(C)C)cc1N=O", "growth": "66.1%"},
      {"molecule": "O=C(NC(=S)Nc1ccc(Cl)cc1)c1ccccc1", "growth": "60.5%"},
      {"molecule": "C/C(=N\\NC(=O)CC#N)c1cc2cc(Cl)ccc2o1", "growth": "99.4%"},
      {"molecule": "COc1cccc2nc(Nc3ccc(NC(=O)c4ccc5ncccc5c4)cc3)ccc12", "growth": "91%"},
      {"molecule": "CC/C(=C(/c1ccc(Cl)cc1)c1ccc(OCCN2CCCCC2)cc1)c1ccc(Cl)cc1", "growth": "68.5%"},
      {"molecule": "COc1cc2cc(NCc3cccc(Cl)c3)nc(C)c2cc1OC", "growth": "14.5%"},
      {"molecule": "O=C1c2c(c3c4ccccc4[nH]c3c3ccc4ccccc4c23)C(=O)N1CCN1CCOCC1", "growth": "53.6%"},
      {"molecule": "O=C(COc1ccc(/C=C2\\Oc3ccc4ccccc4c3C2=O)cc1)c1ccc(Cl)cc1", "growth": "86.5%"},
      {"molecule": "COc1cccc(/C=C/C(=O)c2c(C)nc3ccccc3c2/C=C/c2ccccc2)c1OC", "growth": "13.6%"}
    ]}
  ]
}
